This is a sample that favours compounds with a hit; in the whole collection about 1.2% have one here.
gsp agonist: agonists of gsp mutant (McCune-Albright syndrome); gsp mutant cells, cAMP HTRF, 30 min; Potency, µM (titrated, usually from 76.9 µM), for the others: at the highest dose activation (cAMP increase), usual class: activators; 340,000 compounds, 0.13% hits; active = well fitted activation curve with a large enough effect; inconclusive = small, poorly fitted or top-dose-only effect, or another doubt; inactive = no such curve, though single readings can be large or run the other way; cell line not stated here;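 note: phosphodiesterase inhibitor Ro 20-1724 added with compounds to block cAMP breakdown; potency is the fitted concentration of half-maximal effect; nearly all actives have a fitted effect of over 60% in size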
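Cells in DMEM/10% FBS with G418 were pretreated with compounds in DMSO plus […] (300 uM stock) for 30 min at 37C. cAMP was measured by HTRF (cAMP-d2 plus anti-cAMP antibody-K) after 30 min at room temperature.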
RXFP1 agonist: activates the human relaxin receptor RXFP1; Q9HBX9; HEK293T-RXFP1 cAMP TR-FRET, 30 min; response scale: percent of porcine relaxin response, buffer zero; Potency, µM (highest dose often 57.5 µM), for the others: at the highest dose activation, hits mostly activators; 370,000 compounds, 0.3% hits; AID 2676; active = well fitted activation curve with a large enough effect; inconclusive = small, poorly fitted or top-dose-only effect; note: potency is the fitted concentration of half-maximal effect; % is set by controls: 0 for no effect and ±100 for the full control effect; nearly all actives have a fitted effect of over 60% in size
Target sequence (Q9HBX9 whole entry, looked up): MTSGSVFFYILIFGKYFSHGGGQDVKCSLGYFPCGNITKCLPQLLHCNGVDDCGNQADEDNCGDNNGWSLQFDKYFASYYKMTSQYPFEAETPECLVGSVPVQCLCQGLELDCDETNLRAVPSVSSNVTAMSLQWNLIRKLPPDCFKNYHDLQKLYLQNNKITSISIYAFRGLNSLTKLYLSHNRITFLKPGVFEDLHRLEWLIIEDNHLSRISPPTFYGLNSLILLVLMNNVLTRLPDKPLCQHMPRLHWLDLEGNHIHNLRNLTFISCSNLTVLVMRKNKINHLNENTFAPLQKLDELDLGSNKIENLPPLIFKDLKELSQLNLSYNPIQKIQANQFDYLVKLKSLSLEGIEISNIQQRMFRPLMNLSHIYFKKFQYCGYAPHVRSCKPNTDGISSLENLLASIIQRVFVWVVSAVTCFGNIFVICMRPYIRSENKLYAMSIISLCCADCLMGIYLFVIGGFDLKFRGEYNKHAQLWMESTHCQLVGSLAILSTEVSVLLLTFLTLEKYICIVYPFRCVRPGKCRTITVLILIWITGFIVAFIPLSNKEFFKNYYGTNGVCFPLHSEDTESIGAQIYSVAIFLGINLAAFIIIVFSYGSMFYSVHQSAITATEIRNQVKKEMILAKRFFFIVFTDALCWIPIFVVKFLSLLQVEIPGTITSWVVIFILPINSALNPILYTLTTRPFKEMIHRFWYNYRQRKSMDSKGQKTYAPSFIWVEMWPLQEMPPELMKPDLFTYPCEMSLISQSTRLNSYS
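HEK293 cells stably expressing RXFP1, treated 30 min at 37C with compounds plus PDE4 inhibitor Ro 20174; cAMP measured by HTRF TR-FRET. Normalized to buffer and 29 nM porcine relaxin; EC50 by Hill fit.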
gsp antag: antagonists of gsp mutant (McCune-Albright syndrome). gsp-mutant cells, cAMP HTRF, 30 min. Potency, µM (top dose mostly 76.9 µM), for the others: at the highest dose activity change, negative = inhibition, hits mostly inhibitors. 340,000 compounds, 0.4% hits; calls by dose curve; cell line not stated here;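 note: intracellular cAMP measured with PDE inhibitor Ro 20-1724 present during compound exposure; potency is the fitted concentration of half-maximal effect; % is set by controls: 0 for no effect and ±100 for the full control effect; nearly all actives have a fitted effect of over 65% in size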
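Measurement of cellular cAMP by homogeneous time-resolved fluorescence following a 30 min compound exposure at 37C. The PDE inhibitor […] was present throughout; the assay buffer was DPBS with 0.05% BSA and 0.005% Tween 20.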
RXFP1 antag: antagonists of human relaxin receptor RXFP1; Q9HBX9; HEK293-RXFP1, relaxin-stimulated cAMP HTRF, 30 min; hits give low values; activity change, negative = inhibition, % at 57.5 µM; 350,000 compounds, 0.59% hits;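 active = activity change of -60% or lower, but not beyond a set lower limit; inconclusive = change between -60% and -40%, or beyond the set limit; inactive = change above -40%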; note: % is set by controls: 0 for no effect and ±100 for the full control effect
pAkt inh: inhibitors of Akt phosphorylation. 360,000 compounds, 0.32% hits. Neuro2A IGF-stimulated pAkt S473 HTRF, 20 min; hits give low values. activity change, % for hits at 50 µM; in the data active = activity change below about -80%; inconclusive = mostly about -51% to -80%; note: % is set by controls: 0 for no effect and ±100 for the full control effect
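Single-point screen (50 µM final compound) in Neuro2A cells stimulated 20 min with 6 nM IGF at 37 deg C. After lysis, Ser473-phosphorylated Akt read by HTRF (ex 330 nm, em 615/665 nm) as the 665/615 ratio.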
Active calls of the source: *; i = inactive; ? = inconclusive; . = no result shown; ! = not confirmed by another sample; [ ] = remark or other dose.

SMILES	gsp agonist	RXFP1 agonist	gsp antag	RXFP1 antag	pAkt inh
Cc1ccc(C(=O)NCCSc2c(C)[nH]c3ccccc23)cc1[N+](=O)[O-]	-39%	2%	35µM*	-30	i
CC(C)Cn1c(N)c(C(=O)COC(=O)c2c(F)cccc2F)c(=O)n(C)c1=O	19%	1%	-42%	-10	i
CCCCN(CCCNC(=O)c1cc(Nc2ccc(OC)c(OC)c2)nc2ccccc12)Cc1ccccc1	.	1%	.	-1	.
O=C(O)CSc1ccnc2cc(Cl)ccc12	20%[15.4 µM]	13µM*	21%	20	i
COc1cccc(CN2CCCN(S(=O)(=O)c3ccc(Br)cc3)CC2)c1	3%	-1%	40µM*	-6	i
O=C(COc1ccc(C(=S)N2CCOCC2)cc1)N1CCCC1	13%	1%	6%	1	-124%*
Cc1cccc(CCNC(=O)COc2cc(=O)n(C)c3ccccc23)c1	0%[15.4 µM]	0%	32µM*	-18	i
O=C(O)c1[nH]n(-c2ccc(S(=O)(=O)O)cc2)c(=O)c1N=Nc1ccc(S(=O)(=O)O)cc1	.	.	.	-18	.
COc1cccc(NC(=O)Cn2c(=O)n(CCCCC(=O)NCCc3ccccc3)c(=O)c3ccccc32)c1	.	0%	.	.	.
COc1cccc(NC(=O)CCc2nc(-c3cc(OC)c(OC)c(OC)c3)no2)c1	.	-1%	.	.	.
Cc1cc(C=O)c(C)n1-c1ccc(Oc2ccc([N+](=O)[O-])cn2)cc1	0%	2%	10%	-10	i
c1cnc(SCCOc2ccc3c(c2)CCC3)nc1	-45%	1%	?	-4	-117%*
Cc1ccc(C)c(Oc2nnnn2-c2ccccc2)c1	9%	-2%	7%	-4	-115%*
COc1ccc(C2c3c(n(C)c4ccccc34)C(=O)N2CC(=O)Nc2cccc(Cl)c2C)cc1 (centres undefined)	.	17%	.	-13	.
CC(=O)C1CCC2C3CC=C4CC(SC(=N)N)CCC4(C)C3CCC12C (centres undefined)	1%	.	-8%	-105*	i
O=c1[nH]c(CN2CCN(c3ccccc3O)CC2)nc2ccccc12	20%	4%	-8%	-7	-110%*
Cc1cc(C(=O)NCCN2C(=O)S/C(=C\c3cccs3)C2=O)ccc1[N+](=O)[O-]	5%	1%	25µM*	-4	i
CC(=O)Nc1scc(-c2ccccc2)[n+]1-c1ccc(C)cc1	41%	21%	50µM*	0	i
CCCOc1ccc(/C=N/NC(=O)c2nnn(-c3nonc3N)c2-c2cccs2)cc1OC	-22%	2%	32µM*	-16	i
O=c1c2ccccc2n(Cc2cccc(Cl)c2)c(=O)n1CCc1ccccc1	.	4%	.	.	.
COc1ccc(OC)c(-c2c3c([nH]c(=S)c2C#N)CCCC3)c1	-9%[15.4 µM]	16%	-12%	-10	i
Cc1ccc(NC(=O)Nc2nnc(-c3ccncc3)s2)cc1C	-1%	0%	45µM*	-11	i
Cc1ccc(NC(=O)CCSc2nnc(-c3ccco3)o2)cc1	7%	0%	-5%	-9	i
COc1cc(Nc2ncc3c(n2)CCN(Cc2cc(F)cc(F)c2)C3)cc(OC)c1	.	-2%	.	-5	.
COc1cc(S(N)(=O)=O)cc(C(=O)O)c1OC	.	.	.	-7	.
SMILES	gsp agonist	RXFP1 agonist	gsp antag	RXFP1 antag	pAkt inh
Oc1ccc(-c2csc(Nc3ccccn3)n2)cc1O	-5%	-2%	-5%	-63*	i
Fc1ccc2[nH]c3c(N4CCN(c5ccccc5)CC4)ncnc3c2c1	17%	0%	?	-31	-90%*
Cc1ccc(CNC(=O)c2ccc3c(c2)N(Cc2cccc(C)c2)C(=O)CS3)cc1	.	4%	.	.	.
CCC1=Nc2cc(C(=O)NCCCN3CCN(C)CC3)ccc2Sc2ccccc21	22%	-1%	-2%	8	i
O=C(CSc1oc(-c2ccco2)nc1S(=O)(=O)c1ccc(F)cc1)NCC1CCCO1 (centres undefined)	-44%	1%	-5%	-2	i
CC1(C)Cc2c(sc3ncn(N)c(=N)c23)CO1	-15%	2%	15%	.	i
C#C[C@]1(OC(C)=O)CC[C@H]2[C@@H]3CCC4=C/C(=N/O)CC[C@@H]4[C@H]3CC[C@@]21CC	.	.	.	-32	.
CCC1C(=NO)C(CC)C(c2ccccc2)NC1c1ccccc1 (centres undefined)	2%[15.4 µM]	-1%	?	-74*	i
O=S(=O)(c1cccc(-c2cn3cccnc3n2)c1)N1CCOCC1	18µM*	?	37%	-11	i
Cc1cccc(N2CCN(C(=O)c3ccc(CS(=O)Cc4ccc(Cl)cc4)o3)CC2)c1C (centres undefined)	11%	0%	-25%	-78*	i
Cc1cc(C)c(C#N)c(SCc2ccc(F)cc2)n1	15%	6%	-19%	-7	i
COc1ccccc1NC(=O)CSc1nc(-c2ccc(C(C)(C)C)cc2)c(C#N)c(=O)[nH]1	.	1%	.	-2	.
O=C(Nc1cccc(C(F)(F)F)c1)c1cnn(-c2cccc(F)c2)c1C1CCNCC1	.	3%	.	-15	.
COc1ccc(/C(C)=C/C(=O)O)c(OC)c1	.	.	.	-3	.
O=C1C(=O)N(Cc2cccnc2)C(c2ccc(Br)cc2)/C1=C(\O)c1ccc2c(c1)OCCO2 (centres undefined)	8.9µM*	?	12%	0	i
CCc1nnc(N/N=C/c2cc(Br)c(O)cc2O)n1N	-17%	2%	-24%	16	i
COc1cc(/C=C2/C(=O)c3cccc([N+](=O)[O-])c3C2=O)c(Br)cc1O	20%	6%	35µM*	-8	i
O=C1/C(=C/c2ccccn2)SC(=S)N1Nc1ncc(C(F)(F)F)cc1Cl	-7%	.	?	-72*	i
S=c1[nH]nc(-c2cccc(Cl)c2)n1Cc1ccccc1	0%	-1%	12%	?	i
CCOc1ncccc1C(=O)OC(C)C(=O)NC(=O)NC1CCCCC1 (centres undefined)	6.3µM*	-1%	7%	-14	i
CC1CCC(C(C)C)C(OC(=O)Cn2c(-c3ccc(Br)cc3)[n+](C)c3ccccc32)C1 (centres undefined)	0%[15.4 µM]	0%	7%	-81*!	i
Cc1ccc2[nH]c(=O)c(CN(CCCN(C)C)C(=O)Nc3ccc(F)cc3)cc2c1	-8%[15.4 µM]	0%	7.1µM*	-2	i
COc1ccc(C2=NOC(Cn3nc(C(=O)NCc4ccc(C)cc4)cc3-c3ccccc3)C2)cc1 (centres undefined)	13%	1%	-24%	.	i
CC(=O)Nc1cccc(NC(=O)CSc2ccc(-c3sc(-c4ccccc4)nc3C)nn2)c1	.	2%	.	?	.
N#Cc1cccc(S(=O)(=O)N2CCN(c3ccnc4cc(Cl)ccc34)CC2)c1	-32%	-3%	25µM*	-3	i

Source: PubChem
